Test results as given in ChEMBL document CHEMBL3988442, “University of Dundee, Small-Polar-MMV Screening Library” (2021).

Target: T1, Tyrosyl-tRNA synthetase, putative (Trypanosoma cruzi (strain CL Brener)) (UniProt Q4DSP6)
T1 sequence (whole entry): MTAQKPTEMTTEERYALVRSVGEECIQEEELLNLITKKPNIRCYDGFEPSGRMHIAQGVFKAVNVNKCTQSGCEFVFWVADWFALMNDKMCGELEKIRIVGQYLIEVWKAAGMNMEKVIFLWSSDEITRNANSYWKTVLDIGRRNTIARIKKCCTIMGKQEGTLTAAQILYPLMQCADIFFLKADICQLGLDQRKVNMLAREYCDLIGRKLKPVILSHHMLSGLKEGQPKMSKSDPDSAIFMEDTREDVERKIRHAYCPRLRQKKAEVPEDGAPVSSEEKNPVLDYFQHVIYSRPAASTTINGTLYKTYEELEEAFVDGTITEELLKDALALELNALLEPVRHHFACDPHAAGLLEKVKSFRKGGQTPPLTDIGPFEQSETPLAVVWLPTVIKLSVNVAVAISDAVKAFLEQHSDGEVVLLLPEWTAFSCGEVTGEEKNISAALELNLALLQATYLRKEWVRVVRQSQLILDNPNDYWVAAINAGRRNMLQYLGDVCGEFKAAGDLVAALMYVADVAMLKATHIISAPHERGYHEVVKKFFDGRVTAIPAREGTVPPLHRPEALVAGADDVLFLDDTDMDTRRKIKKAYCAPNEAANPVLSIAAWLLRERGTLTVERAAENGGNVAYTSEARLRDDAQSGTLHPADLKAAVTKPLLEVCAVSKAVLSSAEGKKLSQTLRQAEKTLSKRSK
Experiment: Trypanosoma cruzi tyrosyl tRNA synthetase (TcYRS) _High Tyrosine SOP; note: in the data most compounds retested in dose-response had high values
Type: functional
Parameters: scale not given: direction of the effect not stated beside the values
Conditions: 30 µM

Structure (SMILES) | Percent Effect
CC(=O)N1CCCN(C(=O)NCCc2cc(Cl)cc(Cl)c2)CC1 | 0%
CC(NC(=O)NCCCN(C)S(C)(=O)=O)c1ccncc1 (stereo not drawn) | 12.5%
COc1cc(C(=O)N2CCC(c3n[nH]c(C4CC4)n3)CC2)ccc1C | 1.04%
Cc1cc2n(n1)CC(CNCc1cnn(-c3ccccc3)c1)CN2 (stereo not drawn) | 12.2%
Cc1nc(O)cc(C2CCN(Cc3cccc(F)c3F)C2)n1 (stereo not drawn) | 2.15%
CCn1ccnc1CN1CCN(Cc2ccc(C#N)cc2)CC1 | 3.43%
O=C(CC1CCCC1)N1CCCC1c1nc(O)cc(-c2ccccn2)n1 (stereo not drawn) | 6.45%
CC(C)NC(=O)c1ccc2c(c1)nc1n2CCN(C(C)C)C1 | 6.35%
CN(C)C(=O)CC1CC2(CCNCC2)c2cc(F)ccc21 (stereo not drawn) | -2.16%
COc1cccc(COCC(=O)N2CCCC(c3cc(C)[nH]n3)C2)c1 (stereo not drawn) | 11.3%
Cc1ccccc1C(=O)N1CCOC2(CNCCOC2)C1 (stereo not drawn) | 1.59%
CC(C)n1ccnc1CN1CCCN(C(=O)COC2CCCC2)CC1 | -1.04%
OC[C@H]1CC[C@]2(CC1)CN(Cc1ccccc1F)Cc1ccccc1O2 | 3.23%
Cc1nc(CN2C[C@@H]3CN(C(=O)c4cnccn4)C[C@@H]3C2)cs1 | 5.21%
c1ccc(-c2noc(CNC3CCc4ncnn4C3)n2)nc1 (stereo not drawn) | 2.97%
CCN1CC(C(=O)NC(C)(C)CNC(=O)OC(C)(C)C)CC1=O (stereo not drawn) | 4.3%
CC(Cn1cccn1)NC(=O)Nc1ccc(F)cc1 (stereo not drawn) | 1.05%
Cc1nc2cc(O)nn2c(C)c1CCC(=O)N(C)Cc1cscn1 | -6.38%
CCc1ncc(CNC2CC(=O)N(CCc3cccc(Cl)c3)C2)cn1 (stereo not drawn) | 6.25%
CC(C)n1c(C2CCCN(CCS(C)(=O)=O)C2)nc2ccccc21 (stereo not drawn) | 5.94%

Structure (SMILES) | Percent Effect
O=C(Cc1ccc2c(c1)OCCO2)N1CCCC(n2cccn2)C1 (stereo not drawn) | -7.62%
Cc1nc(C)n(C2CCCN(C(=O)c3sccc3C3CC3)C2)n1 (stereo not drawn) | -2.46%
Cc1ccc2c(n1)N(CCn1cccn1)CCN(C(=O)CC1CC1)C2 | -5.38%
Cc1nc(CNC(C)c2ccc(OCC(=O)NC3CC3)cc2)cs1 (stereo not drawn) | 4.17%
CN(CCC#N)C(=O)CCOc1cccc(F)c1 | 3.19%
COc1cccc(CNC(=O)CN2CCCCC2Cn2cccn2)c1 (stereo not drawn) | 3.81%
CN1CC(=O)N(c2cnn(C)c2)CC12CCN(Cc1nccn1C)C2 (stereo not drawn) | 4.17%
COc1ncccc1NC(=O)N1CCC(CN2CCOCC2)CC1 | 2.73%
CC(=O)NC(C)(C)C(=O)Nc1ncc(Cc2ccc(C)c(F)c2)s1 | 5.21%
Cc1cccc(COC[C@]23COC[C@H]2CN(C(=O)c2ccsc2)C3)n1 | 8.91%
COCc1noc(C2(c3ccc(OC)cc3)CCOCC2)n1 | 3.7%
CC(=O)Nc1cccc(C(=O)Nc2cnc3n2CCCC3)c1 | 4.21%
O=C(NCCOc1ccc2c(c1)OCO2)C1CC(=O)N(CC2CC2)C1 (stereo not drawn) | 6.4%
CN(C)c1cncc(C2CCN(CCO)CC2)n1 | 7.53%
COc1ccc(OCC(=O)NS(=O)(=O)c2cc(F)ccc2F)cc1 | -3.7%
Cc1nn(C)c(N(C)C)c1CNCc1cccnc1-n1cncn1 | 7.29%
COc1ccc(CN2C[C@@H]3COC[C@]3(COc3cccnc3)C2)cc1 | 0%
O=C(NCCN1CCC(c2cccs2)CC1)c1ccccc1C(F)(F)F | 5.38%
Cc1nc(CN2CCCC(N(C)Cc3c(C)noc3C)C2)no1 (stereo not drawn) | 1.91%

Target: T1, Tyrosyl-tRNA synthetase, putative (Trypanosoma cruzi (strain CL Brener))
Experiment: Trypanosoma cruzi tyrosyl tRNA synthetase (TcYRS) SOP
Type: functional
Parameters: scale not given: direction of the effect not stated beside the values
Conditions: 30 µM

Structure (SMILES) | Percent Effect
CC(=O)N1CCCN(C(=O)NCCc2cc(Cl)cc(Cl)c2)CC1 | 2.53%
CC(NC(=O)NCCCN(C)S(C)(=O)=O)c1ccncc1 (stereo not drawn) | 20.2%
COc1cc(C(=O)N2CCC(c3n[nH]c(C4CC4)n3)CC2)ccc1C | -2.53%
Cc1cc2n(n1)CC(CNCc1cnn(-c3ccccc3)c1)CN2 (stereo not drawn) | 12.2%
Cc1nc(O)cc(C2CCN(Cc3cccc(F)c3F)C2)n1 (stereo not drawn) | 16.9%
CCn1ccnc1CN1CCN(Cc2ccc(C#N)cc2)CC1 | 19.5%
O=C(CC1CCCC1)N1CCCC1c1nc(O)cc(-c2ccccn2)n1 (stereo not drawn) | 19.5%
CC(C)NC(=O)c1ccc2c(c1)nc1n2CCN(C(C)C)C1 | 7.69%
CN(C)C(=O)CC1CC2(CCNCC2)c2cc(F)ccc21 (stereo not drawn) | 0%
COc1cccc(COCC(=O)N2CCCC(c3cc(C)[nH]n3)C2)c1 (stereo not drawn) | 16.1%
Cc1ccccc1C(=O)N1CCOC2(CNCCOC2)C1 (stereo not drawn) | 9.76%
CC(C)n1ccnc1CN1CCCN(C(=O)COC2CCCC2)CC1 | 2.53%
OC[C@H]1CC[C@]2(CC1)CN(Cc1ccccc1F)Cc1ccccc1O2 | 14.3%
Cc1nc(CN2C[C@@H]3CN(C(=O)c4cnccn4)C[C@@H]3C2)cs1 | 16.1%
c1ccc(-c2noc(CNC3CCc4ncnn4C3)n2)nc1 (stereo not drawn) | 1.22%
CCN1CC(C(=O)NC(C)(C)CNC(=O)OC(C)(C)C)CC1=O (stereo not drawn) | 8.64%
CC(Cn1cccn1)NC(=O)Nc1ccc(F)cc1 (stereo not drawn) | 0%
Cc1nc2cc(O)nn2c(C)c1CCC(=O)N(C)Cc1cscn1 | 5.2%
CCc1ncc(CNC2CC(=O)N(CCc3cccc(Cl)c3)C2)cn1 (stereo not drawn) | 11.1%
CC(C)n1c(C2CCCN(CCS(C)(=O)=O)C2)nc2ccccc21 (stereo not drawn) | 8.54%

Structure (SMILES) | Percent Effect
O=C(Cc1ccc2c(c1)OCCO2)N1CCCC(n2cccn2)C1 (stereo not drawn) | -2.35%
Cc1nc(C)n(C2CCCN(C(=O)c3sccc3C3CC3)C2)n1 (stereo not drawn) | -8.86%
Cc1ccc2c(n1)N(CCn1cccn1)CCN(C(=O)CC1CC1)C2 | 11.1%
Cc1nc(CNC(C)c2ccc(OCC(=O)NC3CC3)cc2)cs1 (stereo not drawn) | -48.1%
CN(CCC#N)C(=O)CCOc1cccc(F)c1 | 10.4%
COc1cccc(CNC(=O)CN2CCCCC2Cn2cccn2)c1 (stereo not drawn) | 11.8%
CN1CC(=O)N(c2cnn(C)c2)CC12CCN(Cc1nccn1C)C2 (stereo not drawn) | 6.17%
COc1ncccc1NC(=O)N1CCC(CN2CCOCC2)CC1 | 6.17%
CC(=O)NC(C)(C)C(=O)Nc1ncc(Cc2ccc(C)c(F)c2)s1 | 17.7%
Cc1cccc(COC[C@]23COC[C@H]2CN(C(=O)c2ccsc2)C3)n1 | 13.4%
COCc1noc(C2(c3ccc(OC)cc3)CCOCC2)n1 | 17.1%
CC(=O)Nc1cccc(C(=O)Nc2cnc3n2CCCC3)c1 | 5.13%
O=C(NCCOc1ccc2c(c1)OCO2)C1CC(=O)N(CC2CC2)C1 (stereo not drawn) | 23.5%
CN(C)c1cncc(C2CCN(CCO)CC2)n1 | 16.9%
COc1ccc(OCC(=O)NS(=O)(=O)c2cc(F)ccc2F)cc1 | -4.88%
Cc1nn(C)c(N(C)C)c1CNCc1cccnc1-n1cncn1 | 12.7%
COc1ccc(CN2C[C@@H]3COC[C@]3(COc3cccnc3)C2)cc1 | 6.1%
O=C(NCCN1CCC(c2cccs2)CC1)c1ccccc1C(F)(F)F | 12.5%
Cc1nc(CN2CCCC(N(C)Cc3c(C)noc3C)C2)no1 (stereo not drawn) | 9.41%
